From the supplement of paper PMC9446081
Out of some 39,000 compounds screened, about 220 (0.56%) showed activity. The list comes from a sample in which actives are over-represented; it also holds similar structures and randomly drawn compounds. Unmarked numbers belong to inactive results.

tested on: Escherichia coli K-12 BW25113; experiment: relative growth (OD600 normalised to plate interquartile mean) (fraction); higher = less growth inhibition, active = 0.2 or less; conditions: 50 µM; LB; incubation time: overnight (16-24 h)
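Further: Wild-type cells incubated without shaking, value is the mean of two biological replicates.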

Row | SMILES | relative growth
1 | C[C@@H]1CCCCO[C@H](CN(C)C(=O)Nc2ccccc2)[C@H](C)CN([C@@H](C)CO)C(=O)c2cc(NC(=O)c3ccccc3)ccc2O1 | 0.982
2 | Cn1c(=O)[nH]c(=O)c2c1nc(N1CCN(CC(N)=O)CC1)n2C/C=C/c1ccccc1 | 0.988
3 | C[C@@H]1CN([C@@H](C)CO)S(=O)(=O)c2ccc(C#CC3CC3)cc2O[C@@H]1CN(C)C(=O)C1CCCCC1 | 1.01
4 | C[C@H](CO)N1C[C@H](C)[C@@H](CN(C)Cc2ccc(C(=O)O)cc2)OCCCC[C@H](C)Oc2ccc(NS(=O)(=O)c3ccc(F)cc3)cc2C1=O | 0.967
5 | CC1(C)SC2C(NC(=O)Cc3ccccc3)C(=O)N2C1C(=O)[O-].[K+] (centres undefined) | 0.576
6 | C[C@@H]1CCCCO[C@@H](CN(C)CC2CCCCC2)[C@@H](C)CN([C@H](C)CO)C(=O)c2cc(N(C)C)ccc2O1 | 1
7 | CN1CCN(c2c(F)cc3c(=O)c(C(=O)O)cn4c3c2OCN4C)CC1 | 0.0475 (active)
8 | CO[C@H]1CN(C)C(=O)c2cc(NS(=O)(=O)CC(F)(F)F)ccc2OC[C@@H](C)N(Cc2nccs2)C[C@@H]1C | 0.962
9 | Cc1ccc(S(=O)(=O)N(C)C[C@H]2OCCCC[C@@H](C)Oc3ccc(NC(=O)Nc4c(C)noc4C)cc3C(=O)N([C@@H](C)CO)C[C@@H]2C)cc1 | 0.961
10 | COc1ccc(S(=O)(=O)Nc2ccc3c(c2)C(=O)N([C@H](C)CO)C[C@H](C)[C@H](CN(C)C(=O)Nc2ccccc2)OCCCC[C@@H](C)O3)cc1 | 0.996
11 | O=C(O)c1cccc(-c2ccco2)c1 | 1.01
12 | Cc1cn([C@H]2C[C@H](O)[C@@H](CO)O2)c(=O)[nH]c1=O | 1.03
13 | C[C@@H]1CN([C@H](C)CO)C(=O)c2cc(NS(=O)(=O)c3ccc(F)cc3)ccc2O[C@@H](C)CCCCO[C@H]1CN(C)Cc1ccccc1 | 0.999
14 | C[C@H]1COc2c(C3(N)CC3)c(F)cc3c(=O)c(C(=O)O)cn1c23 | 0.0591 (active)
15 | COC1=C(OC)C(=O)C(CCCCCCCCCC[P+](c2ccccc2)(c2ccccc2)c2ccccc2)=C(C)C1=O | 0.0727 (active)
16 | CN1C=C(C(=O)OCCS(C)(=O)=O)C(C(=O)OCCS(C)(=O)=O)=CC(c2ccc(CO)cc2)=C[C@@H]1C1CC1 | 1.02
17 | C[C@@H]1CCCCO[C@H](CN(C)C(=O)Nc2ccc(C(F)(F)F)cc2)[C@@H](C)CN([C@@H](C)CO)C(=O)c2cc(NC(=O)c3ccncc3)ccc2O1 | 0.979
18 | CN(C)CCC=C1c2ccccc2CCc2ccccc21.Cl | 0.976
19 | COC1C(OC(N)=O)C(O)C(Oc2ccc3c([O-])c(NC(=O)c4ccc(O)c(CC=C(C)C)c4)c(=O)oc3c2C)OC1(C)C.[Na+] (centres undefined) | 0.701
20 | C[C@@H]1CCCCO[C@@H](CN(C)C(=O)NC2CCCCC2)[C@@H](C)CN([C@H](C)CO)C(=O)c2cc(NC(=O)C3CCCCC3)ccc2O1 | 1.02
21 | CN(C)CCCNC(=O)C[C@H]1CC[C@H]2[C@@H](COC[C@@H](O)CN2C(=O)c2cc(Cl)cc(Cl)c2)O1 | 0.968
22 | COCCCNC(=O)[C@@H]1c2ccccc2C(=O)N(Cc2cc(C(F)(F)F)cc(C(F)(F)F)c2)[C@H]1c1ccc(CO)cc1 | 0.859
23 | O=C(CN1CCOCC1)N/N=C/c1ccc([N+](=O)[O-])o1 | 0.801
24 | Nc1c2ccccc2nc2ccccc12 | 0.0461 (active)
25 | Cc1ccc(S(=O)(=O)N(C)C[C@@H]2OCCCC[C@@H](C)Oc3ccc(NC(=O)Nc4c(C)noc4C)cc3C(=O)N([C@H](C)CO)C[C@@H]2C)cc1 | 1
26 | Cc1ccc(S(=O)(=O)Nc2ccc3c(c2)C(=O)N([C@@H](C)CO)C[C@@H](C)[C@@H](CN(C)C(=O)Nc2cccc4ccccc24)OCCCC[C@@H](C)O3)cc1 | 0.998
27 | O=C(C[C@@H]1C[C@@H]2c3cc(NS(=O)(=O)c4ccc(F)cc4)ccc3O[C@@H]2[C@H](CO)O1)NC1CCCC1 | 0.992

Row | SMILES | relative growth
28 | Cc1noc(C)c1NC(=O)Nc1ccc2c(c1)C(=O)N([C@H](C)CO)C[C@H](C)[C@@H](CN(C)C(=O)Nc1ccc(F)cc1)OCCCC[C@@H](C)O2 | 0.985
29 | Clc1ccc2sc(Sc3ccccc3)nc2c1 | 0.985
30 | CC(=O)NCC1CN(c2ccc(N3CCOCC3)c(F)c2)C(=O)O1 (centres undefined) | 0.701
31 | COc1ccc(NC(=O)Nc2ccc3c(c2)C(=O)N([C@H](C)CO)C[C@@H](C)[C@@H](CN(C)S(=O)(=O)c2cccs2)OCCCC[C@@H](C)O3)cc1 | 1.02
32 | C[C@@H]1CN([C@H](C)CO)C(=O)c2cc(NS(=O)(=O)c3ccc(F)cc3)ccc2O[C@@H](C)CCCCO[C@@H]1CN(C)C(=O)C1CCCCC1 | 0.993
33 | COC(=O)c1cn(CC(=O)N2CCN(C)CC2)nn1 | 0.978
34 | CN[C@@H]1[C@@H](O[C@H]2O[C@H](CO)[C@@H](N)[C@H](O)[C@H]2O)O[C@H]2C[C@@H](N)[C@H](O[C@H]3[C@H](O)[C@@H](O)[C@H](N)C[C@@H]3N)O[C@@H]2[C@@H]1O | 0.978
35 | CN(c1ccc(N)cc1[N+](=O)[O-])S(C)(=O)=O | 1.02
36 | O=C1NCCN1c1cccnc1 | 1.01
37 | COc1ccc(NC(=O)N(C)C[C@@H]2OCCCC[C@H](C)Oc3ccc(NS(=O)(=O)c4cccs4)cc3C(=O)N([C@H](C)CO)C[C@H]2C)cc1 | 0.941
38 | C[C@H]1CN([C@@H](C)CO)C(=O)c2cc(NC(=O)Cn3cnnn3)ccc2O[C@@H]1CN(C)Cc1ccncc1 | 1.02
39 | CC[C@H](C)C[C@H](C)CCCCCCCCC(=O)N[C@H]1C[C@@H](O)[C@@H](NCCN)NC(=O)[C@@H]2[C@@H](O)CCN2C(=O)[C@H]([C@H](O)CCN)NC(=O)[C@H]([C@H](O)[C@@H](O)c2ccc(O)cc2)NC(=O)[C@@H]2C[C@@H](O)CN2C(=O)[C@H]([C@@H](C)O)NC1=O | 0.173 (active)
40 | CN(C)c1cc(NC(=O)CNC(C)(C)C)c(O)c2c1C[C@H]1C[C@H]3[C@H](N(C)C)C(=O)[C@@H](C(N)=O)C(=O)[C@@]3(O)C(=O)[C@H]1C2=O | 1.01
41 | CCOC(=O)c1ccc(N2NC(=O)/C(=C/c3ccc([N+](=O)[O-])o3)C2=O)cc1 | 0.984
42 | COc1ccc(S(=O)(=O)N(C)C[C@@H]2OCCCC[C@@H](C)Oc3ccc(NC(=O)CCC(F)(F)F)cc3C(=O)N([C@H](C)CO)C[C@@H]2C)cc1 | 1.01
43 | CCC(C)C1NC(=O)C(CCNCS(=O)(=O)[O-])NC(=O)C(NC(=O)C(CCNCS(=O)(=O)[O-])NC(=O)C(NC(=O)C(CCNCS(=O)(=O)[O-])NC(=O)CCCCC(C)C)C(C)O)CCNC(=O)C(C(C)O)NC(=O)C(CCNCS(=O)(=O)[O-])NC(=O)C(CCNCS(=O)(=O)[O-])NC(=O)C(C(C)CC)NC1=O.[Na+].[Na+].[Na+].[Na+].[Na+] (centres undefined) | 0.0529 (active)
44 | C[C@@H]1CCCCO[C@H](CN(C)C(=O)c2ccccc2)[C@@H](C)CN([C@@H](C)CO)C(=O)c2cc(NS(=O)(=O)c3ccccc3)ccc2O1 | 0.956
45 | Cc1ccc(S(=O)(=O)Nc2ccc3c(c2)C(=O)N([C@@H](C)CO)C[C@@H](C)[C@H](CN(C)C(=O)Cc2ccccc2)OCCCC[C@@H](C)O3)cc1 | 1.01
46 | CC(C)NC(=O)N(C)C[C@@H]1Oc2ccc(NC(=O)CCC(F)(F)F)cc2CC(=O)N([C@H](C)CO)C[C@@H]1C | 0.959
47 | CCCCCc1ccccn1 | 0.974
48 | CN(C)[C@@H]1C(=O)[C@@H](C(N)=O)C(=O)[C@@]2(O)C(=O)[C@H]3C(=O)c4c(O)cccc4C[C@H]3C[C@@H]12 | 0.972
49 | Nc1ccc(/C=C/c2ccccc2)cc1 | 0.999
50 | O=C(C[C@H]1C[C@H]2c3cc(NC(=O)Nc4ccc(C(F)(F)F)cc4)ccc3O[C@H]2[C@H](CO)O1)NCc1ccc(Cl)cc1 | 0.973
51 | O=C(NCC[C@@H]1CC[C@H](NS(=O)(=O)c2cccc(F)c2)[C@@H](CO)O1)C1CC1 | 0.987
52 | C[C@H](CO)N1C[C@H](C)[C@@H](CN(C)S(=O)(=O)c2ccc(F)cc2)Oc2ccc(NC(=O)c3ccncc3)cc2CC1=O | 0.989
53 | COc1ccc2cc1Oc1ccc(cc1)CC1c3c(cc4c(c3Oc3cc5c(cc3OC)CCN(C)C5C2)OCO4)CCN1C (centres undefined) | 0.844
54 | Nc1ncn([C@@H]2O[C@H](CO)[C@@H](O)[C@H]2O)c(=O)n1 | 0.458

Row | SMILES | relative growth
55 | C[C@H](CO)N1C[C@H](C)[C@@H](CN(C)C(=O)Nc2ccc(F)cc2)OCc2ccccc2-c2ccccc2C1=O | 0.975
56 | CCOC(=O)c1c[nH]c(CC(C)=O)nc1=O | 0.999
57 | NC[C@H]1CCN(c2ccc(Oc3ccccc3)cc2)C1 | 0.669
58 | C=C1c2cccc(O)c2C(=O)C2=C(O)C3(O)C(=O)C(C(N)=O)=C(O)C(N(C)C)C3C(O)C12.Cl (centres undefined) | 0.0546 (active)
59 | CO[C@@]1(NC(=O)CSC[C@@H](N)C(=O)O)C(=O)N2C(C(=O)O)=C(CSc3nnnn3C)CS[C@@H]21 | 1
60 | CO[C@@H]1CN(C)C(=O)c2cc(NS(=O)(=O)c3cn(C)cn3)ccc2OC[C@@H](C)N(Cc2cccc(F)c2)C[C@@H]1C | 1.02
61 | CC1CN(c2c(F)c(N)c3c(=O)c(C(=O)O)cn(C4CC4)c3c2F)CC(C)N1 (centres undefined) | 0.0495 (active)
62 | CC(C)NC(=O)N(C)C[C@@H]1Oc2ccc(NC(=O)Cc3ccccc3)cc2CC(=O)N([C@H](C)CO)C[C@H]1C | 0.977
63 | CC(C)(ON=C(C(=O)NC1C(=O)N2C(C(=O)[O-])=C(C[n+]3ccccc3)CSC12)c1csc(N)n1)C(=O)O (centres undefined) | 0.0511 (active)
64 | COc1ccc(S(=O)(=O)N(C)C[C@@H]2OCCCC[C@H](C)Oc3ccc(NC(=O)Nc4cccc5ccccc45)cc3C(=O)N([C@H](C)CO)C[C@H]2C)cc1 | 0.966
65 | Cc1noc(C)c1NC(=O)N(C)C[C@@H]1OCCCC[C@H](C)Oc2ccc(NC(=O)CCC(F)(F)F)cc2C(=O)N([C@H](C)CO)C[C@@H]1C | 0.979
66 | CO[C@@H]1CN(C)C(=O)c2ccc(NC(=O)C3CCOCC3)cc2OC[C@@H](C)N(CC2CCOCC2)C[C@H]1C | 1.02
67 | C=CCOC(=O)[C@H]1[C@@H]2C(=O)O[C@@H](c3ccccc3)[C@@H](c3ccccc3)N2[C@@H](c2ccc(OCCOC(=O)NCCCCCC(=O)NO)cc2)[C@@]12C(=O)Nc1ccc(I)cc12 | 0.993
68 | C=C1c2cccc(O)c2C(=O)[C@@H]2C(=O)[C@]3(O)C(=O)[C@@H](C(N)=O)C(=O)[C@@H](N(C)C)[C@@H]3[C@@H](O)[C@H]12 | 0.0752 (active)
69 | CN1CCN(C(=O)C[C@@H]2CC[C@H]3[C@@H](COC[C@@H](O)CN3Cc3ccc4c(c3)OCO4)O2)CC1 | 0.988
70 | CC(=O)N1CCN(C(=O)C(=O)NC[C@H](c2ccc(N(C)C)cc2)N2CCOCC2)CC1 | 0.989
71 | C[C@@H]1CCCCO[C@@H](CN(C)C(=O)C2CCCCC2)[C@@H](C)CN([C@H](C)CO)C(=O)c2cc(NC(=O)CCC(F)(F)F)ccc2O1 | 0.92
72 | COCC(=O)Nc1ccc2c(c1)C(=O)N(C)C[C@@H](OC)[C@H](C)CN(Cc1ccccc1C(=O)O)[C@H](C)CO2 | 1.02
73 | C[C@H](CO)N1C[C@H](C)[C@@H](CN(C)Cc2ccc(Oc3ccccc3)cc2)Oc2c(NC(=O)Nc3ccc(C(F)(F)F)cc3)cccc2C1=O | 0.795
74 | COC[C@H]1CN(C(=O)c2cccc(OC)c2)N1 | 1.01
75 | C[C@@H]1CN([C@@H](C)CO)C(=O)c2cc(Br)cnc2O[C@H]1CN(C)C(=O)c1ccc2c(c1)OCO2 | 0.994
76 | CO[C@H]1CN(C)C(=O)c2ccc(NS(C)(=O)=O)cc2OC[C@H](C)N(C(=O)C2CCCCC2)C[C@@H]1C | 0.962
77 | CC[C@H]1OC(=O)C[C@@H](O)[C@H](C)[C@@H](O[C@@H]2O[C@H](C)[C@@H](O[C@H]3C[C@@](C)(O)[C@@H](O)[C@H](C)O3)[C@H](N(C)C)[C@H]2O)[C@@H](CC=O)C[C@@H](C)C(=O)/C=C/C(C)=C/[C@@H]1CO[C@@H]1O[C@H](C)[C@@H](O)[C@@H](OC)[C@H]1OC | 0.971
78 | CO[C@H]1C[C@H](O[C@H]2[C@H](C)[C@@H](O[C@H]3O[C@H](C)C[C@H](N(C)C)[C@H]3O)[C@@H](C)C[C@]3(CO3)C(=O)[C@H](C)[C@@H](O)[C@@H](C)[C@@H](C)OC(=O)[C@@H]2C)O[C@@H](C)[C@@H]1O | 0.954
79 | CCC(C)CCCCC(=O)NC(CCN)C(=O)NC(C(=O)NC(CCN)C(=O)NC1CCNC(=O)C(C(C)O)NC(=O)C(CCN)NC(=O)C(CCN)NC(=O)C(CC(C)C)NC(=O)C(Cc2ccccc2)NC(=O)C(CCN)NC1=O)C(C)O.O=S(=O)(O)O (centres undefined) | 0.0419 (active)
